ZTA counter: blocks Epstein-Barr virus ZTA, an EBNA-1 counter-screen. hit rate 0.15% among 320,000. ZTA-DNA binding, fluorescence polarization. inhibition, % at 11 µM. AID 2234; in the data active means inhibition above about 33%
Target sequence (P03206 whole entry, looked up): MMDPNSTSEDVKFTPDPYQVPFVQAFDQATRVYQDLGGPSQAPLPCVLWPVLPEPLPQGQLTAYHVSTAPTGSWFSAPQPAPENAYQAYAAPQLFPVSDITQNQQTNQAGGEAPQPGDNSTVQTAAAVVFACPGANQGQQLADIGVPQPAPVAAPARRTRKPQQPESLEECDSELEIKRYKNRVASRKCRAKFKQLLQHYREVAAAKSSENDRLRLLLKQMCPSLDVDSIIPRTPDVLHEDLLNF
EBV gp42 block: blocks Epstein-Barr virus glycoprotein 42 binding; inhibition, % (tested at 21.74 µM); Fluorescence polarization binding assay, mP read-out; AID 1085; Q1HVG2; hit rate 0.42% among 220,000; in the data active means inhibition above about 50%
Target sequence (Q1HVG2 whole entry, looked up): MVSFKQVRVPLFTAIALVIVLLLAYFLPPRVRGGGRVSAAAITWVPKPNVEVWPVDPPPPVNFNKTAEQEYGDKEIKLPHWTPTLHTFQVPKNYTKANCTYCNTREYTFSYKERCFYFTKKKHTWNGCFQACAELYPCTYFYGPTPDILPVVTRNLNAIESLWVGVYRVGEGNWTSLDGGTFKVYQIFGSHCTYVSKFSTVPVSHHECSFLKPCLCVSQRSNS
MEX-5 binding: C. elegans MEX-5 TCR-2 RNA binding activity | MEX-5/FITC-TCR2 RNA binding, fluorescence polarization; active compounds read low | Q9XUB2 | AID 1832 | activity score (negative = inhibition of binding), % at 10 µM | hit rate 0.38% among 300,000;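 active means inhibition past about -25% in most replicates, and total fluorescence under double the plate's negative control median, limit read from the data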;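 further: 0% = DMSO and -100% = 5 µM competing unlabeled TCR2 RNA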
EBNA-1 inh: blocks EBNA-1 binding to DNA; EBNA-1 DNA binding, fluorescence polarization; inhibition, % at 14.8 µM; hit rate 0.34% among 300,000; in the data active means inhibition above about 28%
EBNA-1 inh conf: EBNA-1 (EBV) inhibition, confirmation. inhibition, % at 14.8 µM. hit rate 35% among 830. shares compounds with EBNA-1 inh. Recombinant EBNA-1 DBD, Cy5-DNA fluorescence polarization;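 active means mean inhibition across replicates above a set limit taken from the earlier primary screen, cut at about 28% in these data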;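 further: plate controls were EBNA-1 protein with DMSO for no effect and wells lacking EBNA-1 for full effect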
ZTA counter trip: counter-screen for EBNA-1 inhibitors: Epstein-Barr virus ZTA inhibitors, triplicate | Zta-ZRE DNA binding, Cy5 fluorescence polarization | inhibition, % at 11.1 µM | shares compounds with EBNA-1 inh | 830 tested, under 10 active;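 active means mean inhibition over triplicates above a set limit taken from the primary EBNA-1 screen, cut at about 37% in these data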;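 further: purified full length Zta protein with Cy5 labeled ZRE DNA probe; 0% = Zta with DMSO and 100% = wells lacking Zta protein; inhibitors lower polarization by freeing the labeled DNA probe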
Numbers without * were called inactive; . = not tested or not shown. Sampled rows, rich in hits. Any-hit rate of the full collection: about 1%.

SMILES	ZTA counter	EBV gp42 block	MEX-5 binding	EBNA-1 inh	EBNA-1 inh conf	ZTA counter trip
COc1cc2c(C#N)c(N3CCCC3)nc(N)c2c(N)n1	-7	-19	-1	3	.	.
Cc1cc(C)c2cccc(NC(=S)NC(=O)c3ccccc3)c2n1	2	-21	-1	34*	28*	5
O=C1CC(SC(=NCc2ccc3c(c2)OCO3)Nc2ccccc2)C(=O)N1c1ccccc1 (stereo not given)	8	-4	0	44*	-12	-9
O=C(CSc1cc(Cl)ccc1Cl)Nc1ccc(N2CCOCC2)cc1	3	.	.	.	.	.
CCOc1ccc(NC(=O)C(=O)N/N=C\c2ccc(CNS(=O)(=O)c3ccccc3)o2)cc1	-14	-6	-1	63*	58*	-2
COc1ccc(CNC(=O)Nc2ccc(C)cc2C)cc1	0	-4	0	63*	28*	-1
Cc1ccc(NC(=O)C2CCCO2)c(Br)c1 (stereo not given)	6	.	-1	-5	.	.
CCn1c(SCC(=O)NCCc2ccccc2)nc2c([nH]c3ccccc32)c1=O	11	.	-2	42*	7	6
COc1ccc(-c2ccc(SCC(=O)NC3CCCC3)nn2)cc1OC	29	.	-2	-3	.	.
O=C(Cn1c(O)c(/C=C2\C=Nc3ccc(Br)cc32)sc1=O)N1CCCC1	-5	-11	-1	29*	10	-1
COc1ccc(C(=O)N2C(=O)c3ccc(N)cc3C2=O)cc1	-11	-3	1	34*	27	-4
CCCCN(C(=O)c1cccc(-n2cccc2)c1)c1c(N)n(Cc2ccccc2)c(=O)[nH]c1=O	22	.	0	31*	-4	-7
CN(C)c1ccc(NC(=O)CCn2c(=S)oc3ccccc32)cc1	-16	-11	-1	-3	.	.
COc1cccc(-c2cc(C(=O)Nc3cnn(Cc4ccc(F)cc4)c3)no2)c1	-2	-7	-1	47*	32*	18
COC(=O)/C=C1/SC(=Nc2ccc(Cl)c(Cl)c2)NC1=O	-2	-10	2	41*	-8	-10
O=C(NCc1cccnc1)c1cccc(S(=O)(=O)NCc2ccccc2)c1	-2	.	-3	2	.	.
O=C(CCC(=O)Nc1ccc(Br)cc1)N/N=C/c1ccc(O)cc1	11	.	1	28*	1	7
COc1ccccc1C(=O)Nc1ccc(-c2nnn(CC(=O)NCc3ccco3)n2)cc1	3	1	1	42*	52*	19
COC(=O)COc1ccc(/C=N/NC(=O)c2ccc(N(Cc3ccccc3)S(C)(=O)=O)cc2)cc1	-20	-5	-2	67*	16	0
Cc1ccc(OC(C)C(=O)N(C)c2ccccc2)c([N+](=O)[O-])n1 (stereo not given)	6	.	.	.	.	.
Cc1ccc(C(C(=O)NC2CCCCC2)N(Cc2cccnc2)C(=O)c2csnn2)cc1 (stereo not given)	-8	.	-1	5	.	.
Cc1ccc(NC(=O)CCn2c(=S)oc3ccccc32)cc1	-4	1	-1	43*	55*	1
CC1(C)CC(=O)C(C(c2ccc(Br)cc2)C2C(=O)CC(C)(C)CC2=O)C(=O)C1	2	.	1	-7	.	.
O=C(CCCN1C(=O)/C(=C/c2cccs2)SC1=S)NNC(=O)c1ccccc1O	20	-5	-3	40*	20	8
CC(C)CC(NC(=O)C1CCC(=O)N1C(=O)OCc1ccccc1)C(=O)NC(Cc1ccccc1)C(N)=O (stereo not given)	-1	.	3	-8	.	.
SMILES	ZTA counter	EBV gp42 block	MEX-5 binding	EBNA-1 inh	EBNA-1 inh conf	ZTA counter trip
Cc1ccc(C(=O)CSc2nc(C)cc(SCc3nnc(-c4ccccc4)o3)n2)cc1	-6	8	1	28*	23	10
COc1ccc(-c2csc(N3C(=O)CNC3=S)n2)cc1	-1	-26	-3	82*	44*	-11
O=C1/C(=C\c2ccc(O)cc2)SC(=S)N1c1cccnc1	7	24	-1	31*	21	11
Cc1ccc(C)c(N(CC(=O)Nc2ccc(-c3nc4ccc(C)cc4s3)cc2)S(C)(=O)=O)c1	9	-60	2	36*	3	-10
O=C(CCCCCn1c(=S)[nH]c2cc3c(cc2c1=O)OCO3)N1CCN(Cc2ccccc2)CC1	-1	-23	-1	37*	69*	-3
O=C(Nc1cc(S(=O)(=O)N2CCOCC2)ccc1N1CCOCC1)c1ccc(S(=O)(=O)N2CCCCC2)cc1	-5	-8	-2	-11	.	.
CCN(CC)c1ccc2cc(C(C)=O)c(=O)oc2c1	14	-198	0	17	.	.
Nc1ccc(Sc2cc(Cl)nc(N)n2)cc1	1	-10	-1	-4	.	.
CCOc1cc(/C=N/N2CCN(Cc3ccccc3)CC2)ccc1O	12	.	-3	-2	.	.
COc1ccc(CNc2nc(NCc3ccc(OC)cc3)n(C(C)=O)n2)cc1	0	-7	0	65*	72*	9
COc1cccc(NC(=O)c2cc3ccccc3cc2OC)c1	11	.	2	-3	.	.
C=CCn1c(=NC(=O)c2cc(-c3cccs3)nc3ccccc23)sc2cc(S(N)(=O)=O)ccc21	7	-31	2	29*	22	10
O=C(NN1C(=O)c2ccc3c4c(ccc(c24)C1=O)CC3)c1ccc(Br)cc1	-7	-5	3	55*	6	9
COc1ccc(S(=O)(=O)NNC(=O)Nc2ccc(F)cc2F)c(OC)c1	-12	.	0	1	.	.
NC(=O)c1ccccc1NC(=O)c1cccc(C(=O)Nc2ccccc2C(N)=O)n1	11	.	1	35*	36*	4
Cc1ccccc1NC(=O)Cc1nc(COC(=O)c2cc(Br)ccc2O)cs1	7	.	.	.	.	.
O=C(Nc1ccc2oc(-c3ccccc3)nc2c1)c1ccccc1F	12	-14	0	35*	-3	-2
COc1ccc(CNc2nc(NCc3ccc(OC)cc3)c3[nH]cnc3n2)cc1	-7	3	2	39*	7	11
COc1ccc(C(=O)CSc2cc(C)nc(SCC(=O)c3ccc(C)cc3)n2)cc1	-10	-17	-1	2	.	.
COc1ccc(-c2csc(N3C(=N)SCC3=O)n2)cc1	3	-23	1	44*	16	-1
Cc1[nH][nH]c(=O)c1C(c1ccc(-c2ccc(Cl)cc2Cl)o1)c1c(C)[nH][nH]c1=O	.	-4	.	.	.	.
CCC(C)(C)C1CCC(NC(=O)c2ccc(S(=O)(=O)N3CCOCC3)cc2)CC1 (stereo not given)	-10	.	.	.	.	.
c1cc2ccc3ccc(-n4cnnn4)c4ccc(c1)c2c34	27	-15	-3	34*	35*	22
O=C(Nc1ccc2oc(=O)ccc2c1)c1ccc(-c2cccc(Cl)c2)o1	5	-4	-3	32*	25	21
COc1ccc(Cc2nc3ccc(C(=O)NCC(C)(C)OC)cc3o2)cc1	-6	.	-1	2	.	.
CC(=O)Nc1ccc(N/C=C/C(=O)c2ccco2)cc1	0	-23	-3	-1	.	.
NC(=O)c1ccc(NC(=O)COC(=O)/C=C/c2cccs2)cc1	-7	-7	-2	-3	.	.
CCCCN(C(=O)c1cccc(N2C(=O)c3ccccc3C2=O)c1)c1c(N)n(CC(C)C)c(=O)[nH]c1=O	-4	.	.	.	.	.

Screening data: PubChem BioAssay, several laboratories
